For 58 molecules, inhibition results are on record in PubChem BioAssay AID602385 (Sanford-Burnham Center for Chemical Genomics, 2012).

The campaign covered roughly 2,300 compounds. About 180 (7.8%) were called active.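 Rule for the calls: active = average inhibition of at least 30% in the single-concentration confirmation test; inactive = the rest.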 These entries were drawn from the full list.

Sequence of DNA (cytosine-5)-methyltransferase 1 (Homo sapiens) (P26358 504-1616 limits assumed): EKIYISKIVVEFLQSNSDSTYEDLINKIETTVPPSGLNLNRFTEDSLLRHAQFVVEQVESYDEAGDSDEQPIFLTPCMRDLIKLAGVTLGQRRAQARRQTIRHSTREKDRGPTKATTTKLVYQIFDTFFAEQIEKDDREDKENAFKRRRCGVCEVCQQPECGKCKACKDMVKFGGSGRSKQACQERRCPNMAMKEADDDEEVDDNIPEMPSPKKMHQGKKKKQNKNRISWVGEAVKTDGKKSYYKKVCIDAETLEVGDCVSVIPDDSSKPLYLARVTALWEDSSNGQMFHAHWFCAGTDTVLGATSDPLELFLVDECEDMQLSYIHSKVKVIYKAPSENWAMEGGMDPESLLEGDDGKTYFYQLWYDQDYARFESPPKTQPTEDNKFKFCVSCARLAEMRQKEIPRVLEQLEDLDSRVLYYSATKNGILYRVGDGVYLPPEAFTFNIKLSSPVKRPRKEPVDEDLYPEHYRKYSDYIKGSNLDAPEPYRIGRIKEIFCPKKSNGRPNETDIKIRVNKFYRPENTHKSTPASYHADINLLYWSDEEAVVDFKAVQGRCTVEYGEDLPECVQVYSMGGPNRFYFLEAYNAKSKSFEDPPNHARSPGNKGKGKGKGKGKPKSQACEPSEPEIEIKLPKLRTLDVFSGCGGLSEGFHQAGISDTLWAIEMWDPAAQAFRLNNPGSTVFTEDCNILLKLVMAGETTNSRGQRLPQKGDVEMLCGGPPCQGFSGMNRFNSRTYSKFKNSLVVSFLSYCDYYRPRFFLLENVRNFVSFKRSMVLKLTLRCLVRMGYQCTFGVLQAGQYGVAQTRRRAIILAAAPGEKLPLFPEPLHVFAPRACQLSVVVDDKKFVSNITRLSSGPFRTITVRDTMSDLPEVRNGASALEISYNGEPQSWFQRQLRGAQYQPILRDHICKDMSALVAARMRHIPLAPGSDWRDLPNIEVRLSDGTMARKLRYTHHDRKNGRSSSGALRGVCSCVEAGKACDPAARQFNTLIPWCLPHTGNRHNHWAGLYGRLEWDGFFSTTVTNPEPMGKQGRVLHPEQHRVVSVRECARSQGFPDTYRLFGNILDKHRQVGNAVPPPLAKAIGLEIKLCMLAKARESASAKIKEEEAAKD

The test has as its target DNA (cytosine-5)-methyltransferase 1 (Homo sapiens) (UniProt P26358). As to the kind of experiment: DNMT1 methyltransferase inhibitor retest, confirmation, biochemical, molecular beacon, fluorescence, single concentration (AID 602385). The following applies: DNMT1 molecular beacon HinP1I cleavage, at 10 µM, active compounds read high.
On to `CC(=O)Nc1ccccc1Sc1ccc2c3c(cccc13)C(=O)N(c1ccc(C)cc1)C2=O`, for which the inhibition (usually the relative decrease from the control value, in per cent) was 1.49% (inactive).
In the case of `CCCCNC(=O)CCn1c(=O)c2ccccc2n(Cc2cc(C)ccc2C)c1=O`, the inhibition is 2.63% (inactive).
For `Cc1ccc2[nH]c(=O)c(-c3nc4c(C)cccn4c3NCc3ccco3)cc2c1` the value was -1.18% (inactive); for `Cc1ccc(-c2nnc(-c3ccc(NC(=O)c4cccs4)cc3)o2)cc1`, 3.86% (inactive); for `CC(C)(C)NC(=O)CSC(=Nc1ccccc1F)NC#N`, 5.5% (inactive).
In the case of `O=C(c1cccs1)N1CCC(c2nc3ccccc3s2)CC1` it was 1.54% (inactive); in that of `O=C(COC(=O)/C=C/c1cn(-c2ccccc2)nc1-c1cccnc1)Nc1ccc(Cl)cc1Cl`, 1.69% (inactive); in that of `COc1ccc(-n2c(SCC(=O)Nc3sc4c(c3C#N)CCCC4)nnc2-c2ccc(O)cc2)cc1`, 18.9% (inactive).
For `O=C(NNc1ccccn1)c1ccc(Cl)nc1` the value was 0.99% (inactive); for `CCOc1ccc(CN2CCC(n3nccc3NC(=O)C3CC3)CC2)cc1CO`, 4.07% (inactive).
Take `CCOc1ccccc1/C=c1\sc2nc(-c3ccco3)nn2c1=O`: the inhibition is 5.32% (inactive).
For `NC(CSC(c1ccccc1)(c1ccccc1)c1ccc(-c2ccccc2)cc1)C(=O)O` (stereo not drawn) the value was 30.5% (active); for `CN(Cc1nc2ccc(F)cc2[nH]1)Cc1nc(CC2CC2)no1`, 4.53% (inactive); for `CS(=O)(=O)c1ccc2c(c1)SC1=NC(=O)/C(=C/c3ccco3)C(=N)N12`, 16.9% (inactive).
In the case of `CC(=O)Nc1ccc(SCC(=O)NC(=O)c2ccc(Cl)cc2)cc1` it was 2.15% (inactive); in that of `CCOC(=O)c1cccc(NC(=O)C2CCCN(S(=O)(=O)c3cnc[nH]3)C2)c1` (stereo not drawn), 1.94% (inactive).
As to `CCOc1cc(NC(=O)c2ccco2)c(OCC)cc1NC(=O)COc1ccccc1`, the inhibition was 0.94% (inactive).
For `O=C1CCCC(O)=C1C=NCCc1ccccc1` the value was 0.99% (inactive).
In the case of `CCOc1cc(CN2CCCC(CO)(Cc3ccc(F)cc3F)C2)ccc1OC` (stereo not drawn) it was 1.12% (inactive); in that of `Cc1ccc(/C=C/C(=O)Nc2ccc([N+](=O)[O-])c(NC(=O)/C=C/c3ccc(C)o3)c2)o1`, 40.8% (active).
For `CCN1CCN(Cc2nc3c(c(=O)n(C)c(=O)n3C)n2CC(=O)c2ccccc2)CC1` the value was 0.76% (inactive); for `O=C(c1ccc(CS(=O)(=O)c2ccccc2)o1)N1CCN(c2ccccc2)CC1`, 0.25% (inactive); for `CC(Oc1ccccc1)C(=O)Nc1oc(-c2ccco2)c(-c2ccco2)c1C#N` (stereo not drawn), 1.51% (inactive).
`O=C(Nc1nc(-c2ccco2)c(-c2ccco2)s1)c1ccco1`: the inhibition is 6.2% (inactive).
In the case of `CCc1nn(-c2cc(Oc3cccc4ccccc34)nc(-c3ccccc3)n2)c(N)c1C#N` it was -0.43% (inactive); in that of `COc1ccc(/C=C2\SC(=N)N(c3ccc(F)cc3)C2=O)cc1`, -0.37% (inactive); in that of `O=C(Nc1cccc(F)c1)c1cc(-c2ccco2)nc2ccccc12`, 1.53% (inactive).
With `COc1ccc(OCC(=O)NNC(=O)c2ccc(-c3ccccc3)cc2)cc1`, the inhibition was 1.62% (inactive).
In the case of `CSc1ccc(CNC(=O)c2ccc(NC(=O)C3=CSCCO3)cc2)cc1` it was 5.27% (inactive); in that of `Cc1cc2nc(-c3ccco3)c(Cc3cccc(F)c3)n2c(C)c1Br`, 7.28% (inactive).
For `CN(CCOc1ccccc1)C(=O)c1cc(-c2ccco2)nc2ccccc12` the value was 3.76% (inactive); for `COc1ccc(CC(=O)Nc2ccc(-c3nnc(-c4ccc(C)cc4)o3)cc2)cc1`, -0.08% (inactive); for `O=C(COC(=O)c1ccccc1O)NCc1ccco1`, 3.59% (inactive).
Turning to `Cc1cc(O)c(C(=O)/C=C/c2c(F)c(F)c(F)c(F)c2F)c(=O)o1`, the inhibition was 15.6% (inactive).
For `c1coc(-c2nc3nc4ccccc4n3nc2-c2ccco2)c1` the value was 0.83% (inactive).
In the case of `O=C(CSc1nc2ccccc2c(=O)[nH]1)Nc1nc(-c2ccc(Br)cc2)cs1` it was 41.9% (active).
For `COc1ccc(CC(=O)Nc2ccc(-c3nnc(-c4ccccc4)o3)cc2)cc1` the value was 3.13% (inactive).
As to `COc1cccc(C(=O)Nc2ccc(N3CCCC3)cc2)c1`, the inhibition is 20.5% (inactive).
With `c1ccc2cc3[nH]c(CN4CCCCC4)nc3cc2c1`, the inhibition is 3.8% (inactive).
`C=CC[C@@H](CC(=O)N[C@H](CO)Cc1ccccc1)C(=O)N[C@@H](COC(=O)[C@@H](CC=C)Cc1ccc(F)cc1)Cc1c[nH]c2ccccc12`: the inhibition was 5.95% (inactive).
As to `COc1cc(-c2nnc(NC(=O)CS(=O)(=O)c3ccc(Cl)cc3)o2)cc(OC)c1OC`, the inhibition was 7.33% (inactive).
In the case of `O=C(CCS(=O)(=O)c1ccc(Br)cc1)NCCc1ccc(Cl)cc1` it was 3.33% (inactive); in that of `COc1ccc2sc(-c3ccc(S(C)(=O)=O)cc3)c(-c3ccc(C(N)=O)cc3)c2c1`, 2.28% (inactive); in that of `Nc1cc2c(cc1Br)-c1ccc(F)cc1C2=O`, -0.64% (inactive).
For `COc1ccc2[nH]c(=O)c(-c3noc(-c4ccc(F)cc4)n3)cc2c1`, the inhibition is 0.63% (inactive).
For `N#Cc1ccccc1CN1C(=O)S/C(=C/c2cccn2-c2cccc(C(=O)O)c2)C1=O` the value was 12.5% (inactive).
Regarding `CCOC(=O)C(NC(=O)CC(C)C)(Nc1sc2c(c1C(N)=O)CCCC2)C(F)(F)F` (stereo not drawn), the inhibition was 38.7% (active).
In the case of `O=C(CCNC(=O)c1ccccc1)NN=Cc1ccc(Br)o1` it was 2.65% (inactive); in that of `Cc1ccc(Cc2cncc(O)c2)cc1S(=O)(=O)O`, 2.5% (inactive); in that of `CCOC(=O)c1c(NC(=S)NC(=O)/C=C/c2cccs2)sc(C)c1C`, 0.76% (inactive).
As to `O/N=C1\CC2(Cc3nonc31)OCCO2`, the inhibition is 2.08% (inactive).
As for `COc1ccc2c(c1)c(=O)c(C(=O)c1ccc(Cl)cc1)cn2CC(=O)Nc1ccc(F)cc1`, the inhibition was 0.08% (inactive).
For `Oc1c(C(c2ccco2)N2CCC3(CC2)OCCO3)sc2ncnn12` (stereo not drawn) the value was 1.28% (inactive); for `COc1ccc(NC(=O)CN(C)C(=O)c2cc(C3CC3)nn2-c2ccccc2)cc1`, -1% (inactive).
For `CC(=O)c1ccc(NC(=O)c2ccc3c(Cl)c4c(nc3c2)CCCC4)cc1` the value was 2.16% (inactive); for `Cc1ccc(-c2cc(C(=O)NCc3cn(C)nc3C)c3cc(Br)ccc3n2)cc1`, 8.12% (inactive).
In the case of `Cc1ccccc1-n1cc(CNC(=O)CC2C(=O)NCCN2C/C=C/c2ccccc2)cn1` (stereo not drawn) it was 0.15% (inactive).
Consider `CCN1C(=O)c2cccc3c(N)ccc1c23`, for which the inhibition was 2.42% (inactive).
